Assay outcomes (PubChem)
Compounds with a hit are over-represented: about 4.1% of the library has one in this group of screens.
hcDAF12 agonist: H. contortus DAF-12 nuclear receptor activators, primary screen, cell-based, luminescence, HEK293, lit1-tk-luc reporter; HEK293 hcDAF-12 lit1-tk-luc reporter; 0% DMSO, 100% Δ7-dafachronic acid; activation, % at 6.8 µM; 370,000 tested, 1.4% active;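 active = activation above the mean of all tested compounds plus 3 SD, cut at about 5.5% in these data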;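 also: 100% = response to 3 µM Δ7-dafachronic acid high control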
hgDAF-12 ag: H. glycines DAF-12 receptor agonists, primary screen, cell-based, luminescence, HEK293, GAL4 fusion, UAS-luciferase. Nuclear hormone receptor DAF-12 (Heterodera glycines), GAL4 fusion. HEK293 GAL4-hgDAF12 UAS-luciferase reporter, agonist luminescence; normalized to butyrate control. activation, % at 6.8 µM. 370,000 tested, 1.8% active. AID 687014, 2013;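 active = activation above a cutoff set at the mean of all screened compounds plus 3 SD, cut at about 10% in these data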;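 also: 0% = DMSO wells and 100% = sodium butyrate wells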
DAX1 inh-1: DAX1 (NR0B1) inhibitors on StAR promoter, primary screen, cell-based, luminescence, SF-1 (NR5A1), full-length DAX-1; AID 652010, 2013; 370,000 tested, 1.1% active; HEK293T StAR-luciferase reporter, SF-1/DAX-1 repression relief; inhibition, % at 6.8 µM;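 active = inhibition above the mean over all tested compounds plus 3 SD, cut at about 3.6% in these data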;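 also: 0% = DAX-1 cells with DMSO and 100% = cells lacking DAX-1 with DMSO; higher inhibition means more luminescence from relief of DAX-1 repression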
DAX1 inh-2: DAX1 (NR0B1) inhibitors, primary screen, cell-based, HEK293, Gal4-DAX1, luciferase luminescence; Nuclear receptor subfamily 0 group B member 1 (Homo sapiens), P51843; HEK293 Gal4-DAX1 luciferase reporter; inhibition, % at 6.75 µM; 340,000 tested, 0.99% active; AID 504766, 2011;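 active = inhibition above the mean over all tested compounds plus 3 SD, cut at about 4.2% in these data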;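 also: 0% = DAX1-transfected cells with DMSO and 100% = empty-vector control cells with DMSO; inhibition shows as a rise in luminescence from relieved DAX1 repression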
Target sequence (P51843 207-470 limits assumed): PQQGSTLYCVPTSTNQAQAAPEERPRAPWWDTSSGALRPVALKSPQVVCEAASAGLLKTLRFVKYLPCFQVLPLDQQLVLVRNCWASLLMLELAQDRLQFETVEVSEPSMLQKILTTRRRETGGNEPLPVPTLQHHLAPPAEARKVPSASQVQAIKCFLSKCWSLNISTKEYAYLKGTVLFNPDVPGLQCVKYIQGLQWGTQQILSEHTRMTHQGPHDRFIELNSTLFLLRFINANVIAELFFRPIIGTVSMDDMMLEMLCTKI
ssDAF-12 act: S. stercoralis DAF-12 nuclear receptor activators, primary screen, cell-based, luminescence, HEK293, GRIP1 co-expression, lit1-tk-luc | 370,000 tested, 1% active | AID 652126, 2013 | HEK293 ssDAF-12/GRIP1 lit1-tk-luc reporter; % of 3 µM dafachronic acid response | activation, % at 6.8 µM;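 active = activation above the mean over all tested compounds plus 3 SD, cut at about 0.9% in these data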;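 also: 0% = DMSO-only wells and 100% = 3 µM delta7-dafachronic acid wells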
An asterisk follows results filed as active; . = no result shown.

SMILES	hcDAF12 agonist	hgDAF-12 ag	DAX1 inh-1	DAX1 inh-2	ssDAF-12 act
COCCCNC(=O)C[C@H]1C[C@@]2(C(=O)OC)C(=C[C@H](COCc3ccccc3)O[C@@H]2C)N(CCc2ccc(OC)c(OC)c2)C1=O	-1.8	1.7	-0.5	.	-1.1
O=C(CN1CCN(c2nc(-c3ccccc3)cs2)CC1)Nc1ccc(F)cc1F	-2.7	-1.0	-1.3	.	-1.3
O=C(Nc1ccc(N2CCCC2=O)cc1)c1cccc(F)c1	0.3	10.8*	1.1	1.4	-1.0
Cc1cc(OCC(=O)NC(C)(C)C)ccc1Cl	0.8	11.5*	0.9	0.3	-1.0
Cc1nc(C(=O)NNC(=O)c2ccccc2)c(C(F)(F)F)o1	-1.7	-0.4	0.1	4.3*	-1.2
C=CCn1c(C)cc(C2=NNC(=Nc3ccc(C)cc3)SC2)c1C	1.6	-1.3	0.0	-0.3	-0.3
CCOC(=O)C1=NOC(C(C)=O)(C(=O)NC2CCCC2)C1 (centres undefined)	-1.2	1.4	1.4	.	-1.0
Cn1c(-c2ccc(CN3CCCCC3)o2)nc2ccccc21	5.8*	9.2	2.7	0.6	1.2*
Cc1ccc(S(=O)(=O)Nc2ccccn2)c(C)c1	-1.0	-0.7	0.3	1.3	-1.3
Oc1cc(-c2ccc(N3CCCCC3)nc2)cc2cccnc12	.	.	.	5.6*	.
Cn1c(SCc2ccccc2)nc2c1c(=O)[nH]c(=O)n2C	-1.9	-1.3	0.1	-0.7	-0.6
COc1ccc(S(=O)(=O)Nc2ccc(Cl)cn2)cc1	-3.0	-3.7	-0.6	3.5	-0.6
CC(=O)c1ccc(N2C(=NC(=O)COc3ccccc3)SC3CS(=O)(=O)CC32)cc1 (centres undefined)	1.9	2.3	0.3	5.5*	-1.2
C=CCn1c(Cc2cccs2)nnc1SCC(=O)Nc1ccc(OCc2ccccc2)cc1	-3.0	3.8	-1.9	.	-1.5
CCCC(=O)NNC(=O)c1ccoc1C	-0.6	2.1	0.2	-0.3	-0.7
Cc1cccc(-c2nnc(SCC(=O)Nc3ccc(-c4nc5ccc(C)cc5s4)cc3)n2Cc2ccco2)c1	2.0	7.5	-1.3	.	0.2
Cn1c(=O)c(C(=O)Nc2ccccc2S(N)(=O)=O)c(O)c2ccccc21	2.7	6.6	0.8	3.7	-0.5
CCOC(=O)N1CCN(C(=O)C[C@H]2C(=O)N(Cc3ccc(OC)cc3)C3=CCCCC[C@@]32C(=O)OC)CC1	-2.5	-3.7	-0.8	.	-1.6
O=C(CCc1c[nH]c2ccccc12)Nc1ccc(Nc2cccnc2)cc1	-1.2	1.4	-1.7	.	-1.4
C/C(CCc1ccc2c(c1)OCO2)=N\NC(=O)c1ccc(C)cc1C	1.0	12.7*	2.1	0.4	-0.4
C=CCN1C[C@@H](COCc2ccccc2)Oc2cccc(F)c2S1(=O)=O	-2.3	3.8	-0.5	.	-1.5
O=C1c2ccccc2C(=O)N1CN(C(=O)COc1ccc(Cl)cc1Cl)c1cccc(F)c1	5.9*	1.7	1.4	0.1	0.1
Nc1ncnc2c1ncn2C1C=C(CO)C(O)C1O (centres undefined)	.	.	.	7.6*	.
Cc1ccc(S(=O)(=O)N(C)C)cc1NC(=O)c1ccc2ccccc2n1	2.0	5.3	0.1	1.8	1.1*
COc1cccc(C(=O)NNC(=O)C(=O)Nc2cccc3ccccc23)c1	-3.1	0.0	-0.1	0.6	-1.3
SMILES	hcDAF12 agonist	hgDAF-12 ag	DAX1 inh-1	DAX1 inh-2	ssDAF-12 act
O=C(N[C@H](C(=O)N1CCC[C@H]1C(=O)NC1CCCC1)c1ccccc1)C1CC1	0.3	-1.4	0.4	.	-1.2
CCS(=O)(=O)Nc1ccc2c(c1)C(=O)N(C)[C@@H]1CC[C@H](CC(=O)NCCOC)O[C@H]1CO2	0.8	0.7	0.1	.	-0.8
CCO[C@@H]1OC(C(N)=O)=C[C@H](C2CCCCC2)[C@H]1CCCO	-0.5	-0.5	0.2	4.3*	-1.1
O=S1(=O)CC(N2CCCC2)CN1C1CCCC1 (centres undefined)	3.6	2.5	0.6	.	-1.3
O=C(/C=C/c1ccc(F)cc1)NC(=S)NNC(=O)[C@H]1C[C@@H]1c1ccccc1	0.4	5.5	3.6*	0.3	-0.4
Cc1ccccc1NC(=O)c1ccc2c(c1)N(C)CCS2	1.6	11.9*	3.6*	2.3	-0.8
Cc1cc2nc(-c3ccc[nH]c3=O)n(Cc3ccc(F)cc3)c2cc1C	-0.2	1.3	0.4	1.1	-0.6
Cc1nc2c3ccccc3n(CC#N)c(=O)n2n1	6.1*	7.9	0.9	-0.1	-0.5
c1ccc2c(c1)CCc1c(-c3ccncc3)n[nH]c1-2	3.7	0.6	-2.8	2.3	1.6*
Cc1ccc(-c2[nH]c3ccccc3c2SCCN)cc1	6.0*	3.5	0.8	2.5	1.2*
O=C(COc1ccccc1)NCC(=O)N/N=C/c1ccc(O)cc1O	2.1	-1.1	-0.5	7.1*	-0.4
Cc1c(C(=O)N2CCN(c3ccccn3)CC2)oc2c(F)cccc12	-2.6	-2.1	0.2	-1.3	-1.1
COc1ccc(OCCN(C)Cc2c(O)ccc3ccccc23)cc1	6.0*	-1.0	0.2	-1.2	0.4
O=C(CSc1nccc(-c2cccs2)n1)Nc1cccc(Cl)c1Cl	1.9	1.4	0.1	1.0	1.1*
FC(F)(F)c1cccc(OCc2noc(-c3ccsc3)n2)c1	-1.2	1.4	-0.3	5.5*	-1.3
C#CCOCCOCCOCCNc1nc(N2CCN(C(=O)[C@H](CCCCN)n3cc([C@@H](N)CC(C)C)nn3)CC2)nc(N2CCN(C(=O)[C@H](Cc3cc4ccccc4[nH]3)n3cc([C@@H](N)Cc4ccc(O)cc4)nn3)CC2)n1	.	.	.	-0.4	.
COc1ccc(S(=O)(=O)Cc2ccc(C(=O)NCCCN3CCc4ccccc4C3)o2)cc1	5.8*	2.6	0.5	2.1	3.5*
O=C(Nc1cccc2ccccc12)C(=O)C1C(=O)Nc2ccccc21 (centres undefined)	6.1*	2.5	-0.2	0.1	-0.1
COc1cc(C=O)ccc1OCCCOc1ccccc1[N+](=O)[O-]	1.4	5.8	-0.3	0.9	1.0*
COC(=O)[C@]12C[C@H](CC(=O)NCCCN3CCCC3=O)C(=O)N(Cc3ccco3)C1=C[C@H](C(C)(C)C)O[C@@H]2C	-0.1	0.9	-0.6	.	-1.3
Cc1ccc(CSc2nc3ncccc3[nH]2)cc1	3.2	12.9*	1.8	-1.4	-0.6
C[C@@H]1CN([C@H](C)CO)C(=O)c2c(c3ccccc3n2C)-c2ccccc2CO[C@H]1CN(C)C(=O)c1cc(Cl)cc(Cl)c1	0.5	-1.6	0.0	4.3*	-0.1
